For two compounds, inhibition results are on record in ChEMBL document CHEMBL1961873, “Compounds: GSK PKIS; Assays: Nanosyn kinase panel” (2012).

Test [1] has as its target T1, Inhibitor of nuclear factor kappa-B kinase subunit epsilon (Homo sapiens) (UniProt Q14164).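 Note: reported values are averaged percent inhibition figures against human IKKε.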
T1 sequence (whole entry): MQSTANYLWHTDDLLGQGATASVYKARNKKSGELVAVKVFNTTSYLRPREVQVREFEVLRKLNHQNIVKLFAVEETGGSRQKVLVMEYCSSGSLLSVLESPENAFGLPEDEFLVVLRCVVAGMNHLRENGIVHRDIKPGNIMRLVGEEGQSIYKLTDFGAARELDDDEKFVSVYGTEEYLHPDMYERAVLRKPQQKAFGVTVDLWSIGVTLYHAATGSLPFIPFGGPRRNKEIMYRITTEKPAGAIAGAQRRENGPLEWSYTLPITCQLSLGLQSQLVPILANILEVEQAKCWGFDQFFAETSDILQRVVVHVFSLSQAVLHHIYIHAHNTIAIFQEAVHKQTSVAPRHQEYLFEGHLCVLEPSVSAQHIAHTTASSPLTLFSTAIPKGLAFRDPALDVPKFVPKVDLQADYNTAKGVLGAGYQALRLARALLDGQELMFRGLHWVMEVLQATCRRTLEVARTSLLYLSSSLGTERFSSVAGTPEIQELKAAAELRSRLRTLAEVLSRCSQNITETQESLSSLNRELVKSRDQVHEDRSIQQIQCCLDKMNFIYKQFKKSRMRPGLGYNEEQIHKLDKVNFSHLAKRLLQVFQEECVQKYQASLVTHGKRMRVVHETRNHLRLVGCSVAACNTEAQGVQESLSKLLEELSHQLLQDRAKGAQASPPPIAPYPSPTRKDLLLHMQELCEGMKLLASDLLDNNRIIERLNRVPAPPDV
To be noted: at 1 µM.

The target of test [2] is T2, Serine/threonine-protein kinase Nek1 (Homo sapiens) (UniProt Q96PY6).
T2 sequence (whole entry): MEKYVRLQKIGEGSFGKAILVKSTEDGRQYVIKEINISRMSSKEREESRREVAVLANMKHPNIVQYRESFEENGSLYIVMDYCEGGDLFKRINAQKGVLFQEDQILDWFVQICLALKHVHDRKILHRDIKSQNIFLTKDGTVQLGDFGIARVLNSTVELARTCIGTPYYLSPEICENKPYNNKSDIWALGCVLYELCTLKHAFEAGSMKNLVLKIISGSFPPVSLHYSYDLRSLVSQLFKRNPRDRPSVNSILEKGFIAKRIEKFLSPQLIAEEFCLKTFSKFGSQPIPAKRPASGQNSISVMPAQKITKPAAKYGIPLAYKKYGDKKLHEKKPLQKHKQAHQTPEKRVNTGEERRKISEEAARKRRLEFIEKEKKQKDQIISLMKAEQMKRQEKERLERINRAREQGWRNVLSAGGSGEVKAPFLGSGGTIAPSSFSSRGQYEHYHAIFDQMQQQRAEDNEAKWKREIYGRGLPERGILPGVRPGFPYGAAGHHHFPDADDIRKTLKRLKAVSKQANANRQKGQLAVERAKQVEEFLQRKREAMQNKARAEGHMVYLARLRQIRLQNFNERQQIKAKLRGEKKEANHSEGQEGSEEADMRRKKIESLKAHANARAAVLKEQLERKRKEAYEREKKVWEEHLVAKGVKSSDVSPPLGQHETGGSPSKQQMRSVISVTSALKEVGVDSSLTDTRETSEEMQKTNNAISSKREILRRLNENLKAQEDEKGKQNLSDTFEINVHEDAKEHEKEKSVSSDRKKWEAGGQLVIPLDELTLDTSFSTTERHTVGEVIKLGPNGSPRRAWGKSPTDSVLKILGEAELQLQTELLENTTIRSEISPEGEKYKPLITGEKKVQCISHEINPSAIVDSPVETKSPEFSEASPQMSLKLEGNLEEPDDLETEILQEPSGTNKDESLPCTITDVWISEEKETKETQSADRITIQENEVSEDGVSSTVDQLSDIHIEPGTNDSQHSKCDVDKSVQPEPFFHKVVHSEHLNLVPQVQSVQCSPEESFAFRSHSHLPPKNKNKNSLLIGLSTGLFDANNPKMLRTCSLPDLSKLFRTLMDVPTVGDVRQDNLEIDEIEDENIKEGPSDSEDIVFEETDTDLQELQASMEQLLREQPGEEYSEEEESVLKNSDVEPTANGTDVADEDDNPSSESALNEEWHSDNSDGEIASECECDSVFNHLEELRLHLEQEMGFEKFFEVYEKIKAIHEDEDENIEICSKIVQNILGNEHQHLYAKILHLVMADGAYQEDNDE
To be noted: at 0.1 µM.

The target of test [3] is T2, Serine/threonine-protein kinase Nek1 (Homo sapiens). To be noted: at 1 µM.
Test [4] addresses T3, Serine/threonine-protein kinase Nek2 (Homo sapiens) (UniProt P51955).
T3 sequence (whole entry): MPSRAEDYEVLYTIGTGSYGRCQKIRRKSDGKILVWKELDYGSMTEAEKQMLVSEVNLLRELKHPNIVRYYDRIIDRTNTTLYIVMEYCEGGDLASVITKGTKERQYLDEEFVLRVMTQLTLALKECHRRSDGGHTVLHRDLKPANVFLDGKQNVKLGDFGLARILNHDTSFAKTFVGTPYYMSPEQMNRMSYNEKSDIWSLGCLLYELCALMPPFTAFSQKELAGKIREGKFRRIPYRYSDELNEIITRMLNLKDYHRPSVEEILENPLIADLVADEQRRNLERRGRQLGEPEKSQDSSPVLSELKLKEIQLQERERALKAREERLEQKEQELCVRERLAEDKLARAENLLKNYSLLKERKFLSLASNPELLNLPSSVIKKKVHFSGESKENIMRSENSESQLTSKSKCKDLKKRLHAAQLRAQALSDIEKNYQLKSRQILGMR
The following applies: at 0.1 µM.

Test [5] addresses T3, Serine/threonine-protein kinase Nek2 (Homo sapiens). The following applies: at 1 µM.
For test [6], the target named is Serine/threonine-protein kinase Nek6 (Homo sapiens) (UniProt Q9HC98). To be noted: at 0.1 µM.
Chain of Serine/threonine-protein kinase Nek6 (Homo sapiens) (Q9HC98 whole entry): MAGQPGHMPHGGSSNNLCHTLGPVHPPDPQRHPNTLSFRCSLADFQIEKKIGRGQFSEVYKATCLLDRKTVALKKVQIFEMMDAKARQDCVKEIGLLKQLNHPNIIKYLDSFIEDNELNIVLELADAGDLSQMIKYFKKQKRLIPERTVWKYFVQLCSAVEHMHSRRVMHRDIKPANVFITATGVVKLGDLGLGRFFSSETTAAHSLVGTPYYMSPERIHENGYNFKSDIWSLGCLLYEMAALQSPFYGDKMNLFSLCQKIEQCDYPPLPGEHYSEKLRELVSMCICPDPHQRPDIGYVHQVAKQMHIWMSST
Test [7] shares this target. To be noted: at 1 µM.
Test [8] has as its target Serine/threonine-protein kinase Nek7 (Homo sapiens) (UniProt Q8TDX7). The following applies: at 0.1 µM.
For test [9] the target is unchanged. To be noted: at 1 µM.
For test [10], the target named is T4, Serine/threonine-protein kinase Nek9 (Homo sapiens) (UniProt Q8TD19).
T4 sequence (whole entry): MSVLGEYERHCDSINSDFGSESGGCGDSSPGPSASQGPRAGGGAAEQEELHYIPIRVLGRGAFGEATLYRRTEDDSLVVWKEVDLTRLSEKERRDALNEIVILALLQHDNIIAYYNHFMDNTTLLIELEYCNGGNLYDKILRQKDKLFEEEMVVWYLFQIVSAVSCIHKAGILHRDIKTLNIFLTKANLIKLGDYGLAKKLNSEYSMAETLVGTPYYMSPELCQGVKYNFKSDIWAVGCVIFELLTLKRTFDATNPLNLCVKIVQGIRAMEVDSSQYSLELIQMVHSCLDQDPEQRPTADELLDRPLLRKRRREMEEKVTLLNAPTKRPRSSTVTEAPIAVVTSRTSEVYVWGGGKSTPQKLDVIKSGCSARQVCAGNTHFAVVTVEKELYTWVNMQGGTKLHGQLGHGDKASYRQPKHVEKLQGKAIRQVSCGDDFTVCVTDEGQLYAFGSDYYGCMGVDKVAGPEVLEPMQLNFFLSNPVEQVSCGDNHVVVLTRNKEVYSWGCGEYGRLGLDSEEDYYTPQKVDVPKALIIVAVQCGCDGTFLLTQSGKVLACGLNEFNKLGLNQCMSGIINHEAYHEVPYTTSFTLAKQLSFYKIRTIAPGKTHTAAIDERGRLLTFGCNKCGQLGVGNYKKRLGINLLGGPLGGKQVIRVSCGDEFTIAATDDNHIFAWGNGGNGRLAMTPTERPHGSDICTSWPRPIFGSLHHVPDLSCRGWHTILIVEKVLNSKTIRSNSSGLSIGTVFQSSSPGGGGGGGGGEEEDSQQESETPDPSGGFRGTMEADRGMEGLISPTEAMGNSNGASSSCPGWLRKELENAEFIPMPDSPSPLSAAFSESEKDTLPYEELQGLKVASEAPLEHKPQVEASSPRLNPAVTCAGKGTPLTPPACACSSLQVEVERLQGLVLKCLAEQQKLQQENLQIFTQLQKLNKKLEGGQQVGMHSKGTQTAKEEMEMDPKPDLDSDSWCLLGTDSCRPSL
The following applies: at 0.1 µM.

For test [11], the target named is T4, Serine/threonine-protein kinase Nek9 (Homo sapiens). The following applies: at 1 µM.
Test [12] has as its target Serine/threonine-protein kinase PLK1 (Homo sapiens) (UniProt P53350). The following applies: at 0.1 µM.
For test [13] the target is unchanged. To be noted: at 1 µM.
The target of test [14] is T5, Dual specificity protein kinase TTK (Homo sapiens) (UniProt P33981).
T5 sequence (whole entry): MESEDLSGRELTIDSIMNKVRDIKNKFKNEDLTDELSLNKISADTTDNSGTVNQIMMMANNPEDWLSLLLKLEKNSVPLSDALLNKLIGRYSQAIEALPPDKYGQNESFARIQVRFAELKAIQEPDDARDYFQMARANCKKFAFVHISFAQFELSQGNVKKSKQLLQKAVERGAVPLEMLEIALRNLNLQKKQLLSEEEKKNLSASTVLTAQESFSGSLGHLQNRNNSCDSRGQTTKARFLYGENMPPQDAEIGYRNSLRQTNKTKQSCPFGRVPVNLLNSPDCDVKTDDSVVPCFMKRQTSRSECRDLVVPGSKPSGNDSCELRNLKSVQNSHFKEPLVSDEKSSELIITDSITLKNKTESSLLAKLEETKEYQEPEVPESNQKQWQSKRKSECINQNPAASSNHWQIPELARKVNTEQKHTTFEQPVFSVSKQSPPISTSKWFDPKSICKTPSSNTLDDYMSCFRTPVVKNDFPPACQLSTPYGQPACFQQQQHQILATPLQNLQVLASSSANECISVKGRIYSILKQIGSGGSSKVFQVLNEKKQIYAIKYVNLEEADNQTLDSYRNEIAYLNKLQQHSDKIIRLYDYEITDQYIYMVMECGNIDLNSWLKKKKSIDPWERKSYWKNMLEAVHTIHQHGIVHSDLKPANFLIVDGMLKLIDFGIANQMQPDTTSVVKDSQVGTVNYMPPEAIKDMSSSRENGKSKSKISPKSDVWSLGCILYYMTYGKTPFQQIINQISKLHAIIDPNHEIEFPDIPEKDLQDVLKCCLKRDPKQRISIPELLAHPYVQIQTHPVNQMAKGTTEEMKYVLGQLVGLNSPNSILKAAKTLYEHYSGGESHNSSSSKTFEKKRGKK
The following applies: at 0.1 µM.

Test [15] deals with T6, Receptor-type tyrosine-protein kinase FLT3 (Homo sapiens), P36888 [D835Y].
T6 sequence (whole entry): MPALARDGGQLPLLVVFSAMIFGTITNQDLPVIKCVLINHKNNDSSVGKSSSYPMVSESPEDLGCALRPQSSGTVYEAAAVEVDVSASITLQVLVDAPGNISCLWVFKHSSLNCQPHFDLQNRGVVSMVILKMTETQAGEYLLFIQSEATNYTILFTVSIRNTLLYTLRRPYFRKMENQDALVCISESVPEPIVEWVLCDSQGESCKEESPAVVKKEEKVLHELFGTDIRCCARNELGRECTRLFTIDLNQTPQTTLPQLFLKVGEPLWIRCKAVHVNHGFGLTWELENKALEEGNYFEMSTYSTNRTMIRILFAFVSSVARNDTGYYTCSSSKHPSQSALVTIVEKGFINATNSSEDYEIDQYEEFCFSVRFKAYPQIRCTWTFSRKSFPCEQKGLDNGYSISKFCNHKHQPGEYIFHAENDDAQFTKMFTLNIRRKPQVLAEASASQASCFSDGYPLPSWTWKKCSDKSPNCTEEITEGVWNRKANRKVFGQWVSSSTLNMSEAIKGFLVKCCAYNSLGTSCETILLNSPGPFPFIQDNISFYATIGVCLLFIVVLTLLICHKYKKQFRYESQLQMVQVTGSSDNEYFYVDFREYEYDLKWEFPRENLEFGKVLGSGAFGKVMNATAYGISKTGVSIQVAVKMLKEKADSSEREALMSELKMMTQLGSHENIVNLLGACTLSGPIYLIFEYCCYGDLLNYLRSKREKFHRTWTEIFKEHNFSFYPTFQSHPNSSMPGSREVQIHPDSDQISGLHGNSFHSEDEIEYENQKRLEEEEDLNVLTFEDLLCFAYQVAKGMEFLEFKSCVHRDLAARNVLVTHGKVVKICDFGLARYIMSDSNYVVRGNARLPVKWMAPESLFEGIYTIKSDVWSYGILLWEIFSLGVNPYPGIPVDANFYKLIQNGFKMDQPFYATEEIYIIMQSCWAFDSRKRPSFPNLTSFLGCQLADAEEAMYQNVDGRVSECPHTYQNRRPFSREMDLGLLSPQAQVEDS
The following applies: at 1 µM.

Test [16] concerns the target Vascular endothelial growth factor receptor 3 (Homo sapiens) (UniProt P35916). The following applies: at 0.1 µM.
The target is the same in test [17]. The following applies: at 1 µM.
For test [18], the target named is Macrophage colony-stimulating factor 1 receptor (Homo sapiens) (UniProt P07333). To be noted: at 0.1 µM.
Chain of Macrophage colony-stimulating factor 1 receptor (Homo sapiens) (P07333 whole entry): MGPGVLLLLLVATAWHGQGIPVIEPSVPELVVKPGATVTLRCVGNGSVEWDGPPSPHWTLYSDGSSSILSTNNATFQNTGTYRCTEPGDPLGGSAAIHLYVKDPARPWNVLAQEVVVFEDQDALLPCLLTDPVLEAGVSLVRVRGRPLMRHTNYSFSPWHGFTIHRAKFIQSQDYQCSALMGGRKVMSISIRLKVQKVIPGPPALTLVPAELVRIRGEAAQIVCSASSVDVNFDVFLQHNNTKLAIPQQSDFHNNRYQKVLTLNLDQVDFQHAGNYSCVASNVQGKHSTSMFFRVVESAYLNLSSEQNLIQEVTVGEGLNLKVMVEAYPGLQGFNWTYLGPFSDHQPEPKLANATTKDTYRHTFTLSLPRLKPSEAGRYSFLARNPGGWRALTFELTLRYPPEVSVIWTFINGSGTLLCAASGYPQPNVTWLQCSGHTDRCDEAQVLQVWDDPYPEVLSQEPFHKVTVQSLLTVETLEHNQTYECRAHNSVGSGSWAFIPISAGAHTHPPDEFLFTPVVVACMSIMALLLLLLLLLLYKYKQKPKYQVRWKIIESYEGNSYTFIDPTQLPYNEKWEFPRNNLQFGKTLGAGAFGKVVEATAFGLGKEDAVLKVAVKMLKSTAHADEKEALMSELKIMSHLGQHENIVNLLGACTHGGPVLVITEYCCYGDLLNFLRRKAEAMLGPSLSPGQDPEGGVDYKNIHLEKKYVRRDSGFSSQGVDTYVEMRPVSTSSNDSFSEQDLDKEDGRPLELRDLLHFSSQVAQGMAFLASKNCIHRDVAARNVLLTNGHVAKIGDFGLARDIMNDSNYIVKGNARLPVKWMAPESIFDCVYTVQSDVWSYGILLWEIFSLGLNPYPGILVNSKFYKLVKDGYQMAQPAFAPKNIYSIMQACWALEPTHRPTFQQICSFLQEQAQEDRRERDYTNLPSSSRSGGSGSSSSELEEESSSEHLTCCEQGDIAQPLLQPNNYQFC
The target is the same in test [19]. The following applies: at 1 µM.
For test [20], the target named is Tyrosine-protein kinase Fyn (Homo sapiens) (UniProt P06241). To be noted: at 0.1 µM.
Chain of Tyrosine-protein kinase Fyn (Homo sapiens) (P06241 2-537 limits assumed): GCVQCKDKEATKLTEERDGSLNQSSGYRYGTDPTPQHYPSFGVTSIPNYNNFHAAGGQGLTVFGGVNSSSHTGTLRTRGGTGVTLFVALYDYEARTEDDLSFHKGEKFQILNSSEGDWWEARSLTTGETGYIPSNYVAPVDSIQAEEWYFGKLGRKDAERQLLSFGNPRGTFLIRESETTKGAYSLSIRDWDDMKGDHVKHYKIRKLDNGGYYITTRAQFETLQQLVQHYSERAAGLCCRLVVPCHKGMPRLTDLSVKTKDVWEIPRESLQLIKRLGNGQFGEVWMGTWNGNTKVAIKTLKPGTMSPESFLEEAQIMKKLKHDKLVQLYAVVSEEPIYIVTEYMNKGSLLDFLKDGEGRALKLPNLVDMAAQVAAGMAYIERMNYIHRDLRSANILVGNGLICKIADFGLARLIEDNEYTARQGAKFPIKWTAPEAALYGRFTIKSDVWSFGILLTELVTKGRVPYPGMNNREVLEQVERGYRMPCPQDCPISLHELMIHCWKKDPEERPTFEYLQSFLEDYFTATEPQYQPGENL

A word on the inhibition: it is the relative decrease from the control value, in per cent.

Chain of Vascular endothelial growth factor receptor 3 (Homo sapiens) (P35916 whole entry): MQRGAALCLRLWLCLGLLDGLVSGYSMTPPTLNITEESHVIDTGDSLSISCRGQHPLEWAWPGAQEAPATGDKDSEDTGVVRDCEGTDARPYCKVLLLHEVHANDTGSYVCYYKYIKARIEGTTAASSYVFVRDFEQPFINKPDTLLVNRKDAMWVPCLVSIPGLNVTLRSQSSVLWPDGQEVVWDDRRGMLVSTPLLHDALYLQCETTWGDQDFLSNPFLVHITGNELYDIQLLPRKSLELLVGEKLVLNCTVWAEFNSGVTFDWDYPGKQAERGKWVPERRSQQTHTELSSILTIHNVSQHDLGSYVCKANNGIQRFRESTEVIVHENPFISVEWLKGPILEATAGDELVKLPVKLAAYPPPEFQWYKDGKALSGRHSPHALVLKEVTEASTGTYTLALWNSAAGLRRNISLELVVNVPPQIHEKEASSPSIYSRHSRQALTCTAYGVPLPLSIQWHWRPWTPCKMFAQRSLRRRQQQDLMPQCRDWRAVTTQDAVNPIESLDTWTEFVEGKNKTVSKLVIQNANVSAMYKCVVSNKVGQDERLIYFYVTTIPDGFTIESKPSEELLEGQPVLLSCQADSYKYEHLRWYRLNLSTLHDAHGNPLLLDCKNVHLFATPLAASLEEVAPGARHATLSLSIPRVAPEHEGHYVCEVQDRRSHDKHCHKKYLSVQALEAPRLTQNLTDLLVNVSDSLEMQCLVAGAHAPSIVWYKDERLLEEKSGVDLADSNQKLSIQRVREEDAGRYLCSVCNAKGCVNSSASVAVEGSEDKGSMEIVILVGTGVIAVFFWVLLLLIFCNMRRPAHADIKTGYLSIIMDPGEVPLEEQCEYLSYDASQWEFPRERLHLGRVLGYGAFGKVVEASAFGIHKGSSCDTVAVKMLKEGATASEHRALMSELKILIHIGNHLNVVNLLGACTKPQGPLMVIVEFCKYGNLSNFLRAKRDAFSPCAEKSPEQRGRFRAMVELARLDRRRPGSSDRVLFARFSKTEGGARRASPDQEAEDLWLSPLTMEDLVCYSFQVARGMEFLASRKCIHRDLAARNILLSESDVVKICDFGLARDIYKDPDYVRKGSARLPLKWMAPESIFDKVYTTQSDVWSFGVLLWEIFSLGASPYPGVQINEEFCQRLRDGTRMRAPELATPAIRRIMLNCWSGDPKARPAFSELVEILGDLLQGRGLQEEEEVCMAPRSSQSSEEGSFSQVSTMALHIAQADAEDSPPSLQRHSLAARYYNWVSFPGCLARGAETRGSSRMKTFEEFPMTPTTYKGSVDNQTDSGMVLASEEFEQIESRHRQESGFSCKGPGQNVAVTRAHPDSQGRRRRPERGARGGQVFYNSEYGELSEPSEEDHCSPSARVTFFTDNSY
Chain of Serine/threonine-protein kinase Nek7 (Homo sapiens) (Q8TDX7 whole entry, looked up): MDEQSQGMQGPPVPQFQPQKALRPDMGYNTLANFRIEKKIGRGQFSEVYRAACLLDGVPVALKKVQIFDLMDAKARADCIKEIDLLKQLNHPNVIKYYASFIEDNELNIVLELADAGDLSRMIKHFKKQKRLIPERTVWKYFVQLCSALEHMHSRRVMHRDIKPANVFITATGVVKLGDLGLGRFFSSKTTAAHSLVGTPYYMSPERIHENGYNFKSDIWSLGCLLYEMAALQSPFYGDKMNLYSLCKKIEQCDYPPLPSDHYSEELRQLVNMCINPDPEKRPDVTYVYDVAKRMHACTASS
Chain of Serine/threonine-protein kinase PLK1 (Homo sapiens) (P53350 whole entry): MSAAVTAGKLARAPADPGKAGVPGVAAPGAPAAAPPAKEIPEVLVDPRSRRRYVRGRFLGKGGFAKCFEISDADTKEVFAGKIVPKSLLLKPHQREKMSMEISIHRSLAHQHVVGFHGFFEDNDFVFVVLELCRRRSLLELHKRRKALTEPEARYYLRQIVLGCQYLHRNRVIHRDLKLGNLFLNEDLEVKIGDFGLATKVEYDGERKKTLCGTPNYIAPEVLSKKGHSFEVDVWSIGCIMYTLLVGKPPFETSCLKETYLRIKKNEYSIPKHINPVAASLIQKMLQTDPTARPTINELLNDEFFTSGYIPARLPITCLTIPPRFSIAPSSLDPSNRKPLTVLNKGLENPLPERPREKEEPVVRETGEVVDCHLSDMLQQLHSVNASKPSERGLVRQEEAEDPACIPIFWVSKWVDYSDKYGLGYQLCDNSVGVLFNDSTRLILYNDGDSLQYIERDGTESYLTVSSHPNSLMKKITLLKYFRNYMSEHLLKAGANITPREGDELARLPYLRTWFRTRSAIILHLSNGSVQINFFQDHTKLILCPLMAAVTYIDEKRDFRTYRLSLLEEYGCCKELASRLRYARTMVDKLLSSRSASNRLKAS

`CS(=O)(=O)Nc1ccc(-c2cc(-c3ccccc3)cc(C(N)=O)c2N)cc1`: the inhibition in [1] stood at 1.3%; in test [2], 1.84%; in test [3] it was 1.25%; in test [4], 4.07%; in [5] it was 2.73%; in test [6] it was 1.42%. In addition, the inhibition in [7] was -0.5%; in test [8] it was 1.35%; in test [9], 6.39%; in [10], 2.67%; in [11], 1.82%; in [12], 0.78%. For the same compound, the inhibition is 3.05% in [13]; 3.79% in test [14]; -1.74% in test [15]; 11.7% in [16]; 14.7% in test [17]; 1.42% in test [18]. Besides, the inhibition turned out to be 9.05% in test [19] and 1.39% in test [20].
Turning to `c1cnn2ncc(-c3ccnc(NCCCN4CCOCC4)n3)c2c1`, the inhibition is 13.4% in [1]; 1.91% in test [2]; 0.27% in test [3]; 4.15% in test [4]; 4.3% in test [5]; 0.45% in test [6]. In addition, the inhibition in test [7] stood at 2.66%; in test [8], 5.96%; in test [9], 1.47%; in [10], 14.8%; in test [11] it was 9.51%; in [12] it was 4.18%. Besides, the inhibition is 3.55% in [13]; 9.47% in [14]; 1.99% in test [15]; 0.01% in test [16]; 0.07% in test [17]; -0.33% in test [18]. The inhibition worked out at 5.17% in [19] and 2.47% in [20].
